Screen size: about 65,000 compounds; about 100 (0.15%) were called active.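 How the source made its calls: active means inhibition above about 50% (limit read from the data); inconclusive means inhibition over screen mean plus 3 SD, below that limit; inactive means the rest.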 What follows is part of a selection rich in actives, with near analogues and random picks from the rest.
Target: Dual specificity protein phosphatase 1 (Homo sapiens) (UniProt P28562)
Experiment: blockers of human DUSP1 activity – biochemical, in vitro, primary screen (AID 374);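 further: 0% = DMSO max control wells and 100% = wells with enzyme stopped by NaOH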
Conditions: recombinant MKP-1, OMFP hydrolysis fluorescence; hits give high values;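 compounds tested at a single concentration somewhere between 10 and 100 µM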

Chain of Dual specificity protein phosphatase 1 (Homo sapiens) (P28562 whole entry, looked up): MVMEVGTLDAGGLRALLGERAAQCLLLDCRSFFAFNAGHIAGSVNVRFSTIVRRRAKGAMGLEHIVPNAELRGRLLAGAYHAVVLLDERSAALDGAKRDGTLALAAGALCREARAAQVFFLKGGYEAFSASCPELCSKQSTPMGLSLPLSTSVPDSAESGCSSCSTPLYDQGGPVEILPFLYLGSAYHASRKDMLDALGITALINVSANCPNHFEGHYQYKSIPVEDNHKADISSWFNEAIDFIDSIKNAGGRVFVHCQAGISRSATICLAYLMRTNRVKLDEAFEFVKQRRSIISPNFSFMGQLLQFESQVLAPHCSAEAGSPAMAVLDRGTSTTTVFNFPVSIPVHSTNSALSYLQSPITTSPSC

inhibition, inactive:
COC(C)(C)[C@]12CC(O)(C(C)C)ON1[C@H]1CCCCC1N2O (stereo not given in full) -23.5%
CSC1=NCCN1C(=O)c1ccc(S(=O)(=O)N2CCOCC2)cc1 -8.44%
O=C(O)c1ccc(COCC(F)(F)F)cc1 5.73%
CC(C)=C(NC(=O)c1ccco1)C(=O)NCCc1nc2ccccc2[nH]1 -31.3%
CCC1CCCCN1CCCNC(=O)Cn1nc(-c2ccccc2)ccc1=O (stereo not given) 0.39%
O=C(Nc1c(Cl)cccc1Cl)C1CCC1 -12.7%
COc1ccc(S(=O)(=O)Nc2ccc(S(=O)(=O)N3CCCCC3)cc2)cc1OC -11.3%
CCOC(=O)CSc1nnc(-c2ccco2)n1C -29.8%
COc1cc(Br)cc(/C=N/c2ncn[nH]2)c1O -1.54%
Cc1ccc(-c2noc(CSc3nnnn3-c3ccccc3)n2)cc1 0.15%
CCN(CC(=O)Nc1ccc2c(c1)OCCO2)Cc1cc(=O)oc2cc(C)c(C)cc12 12.7%
Cc1ccc2nc(NCCCNC(=O)c3cnccn3)c(C#N)cc2c1 16.8%
CC1=NC2(CCCc3c2no[n+]3[O-])N(O)C1(C)C (stereo not given) 10.4%
CCOc1cc(-c2conc2N)cc(OCC)c1OCC 0.9%
Cc1nc2ccccc2cc1O -1.94%
NC(=O)CSc1oc(-c2cccs2)nc1S(=O)(=O)c1ccccc1 6.79%
CCOC(=O)N1CCN(C(=O)c2ccc3nc4cc(Cl)ccc4c(=O)n3c2)CC1 -0.24%
CCC(=O)c1cc2c(cc1NC(=O)c1cccs1)OCCO2 1.58%
COc1ccccc1Oc1ccc(S(=O)(=O)Nc2cccnc2)cc1 -6.18%
COc1cccc2cc(C(=O)N(C)C)c(=O)oc12 -3.65%
O=S(=O)(NCCOc1cccc2cccnc12)c1ccc(F)cc1 -4.61%
COC(=O)c1ccc(C2C3=C(Nc4nnnn42)c2ccccc2OC3)cc1 (stereo not given) -1.69%
CC(CCc1ccccc1)NC(=O)c1ccc(Br)o1 (stereo not given) 9.59%
O=C(O)CSCNC(=O)CC12CC3CC(CC(C3)C1)C2 -17.4%
CCCC(NC(=O)c1ccccc1)c1nc2ccccc2n1Cc1ccc(C(=O)OC)o1 (stereo not given) -11.6%
Cc1nn(CC(=O)Nc2ccc3c(c2)nc(CN2CCCCC2)n3C)c(=O)c2ccccc12 21.5%
CCOc1ccccc1C1CC(c2ccccc2)Nc2nc(N)nn21 (stereo not given) 5.12%
OC(COc1ccccc1)Cn1cc(Br)cn1 (stereo not given) -0.2%
O=C(Cn1nnc(-c2ccc(CN3CCOCC3)cc2)n1)NC1CCCCC1 -10.1%
Cc1ccc(-c2noc(CCC(=O)Nc3ccccc3N3CCN(C)CC3)n2)cc1 -3.7%
COCCCn1c(CCC(=O)O)ccc1-c1ccc(F)cc1 33.1%
Cc1ccc(-n2nc3c(c2NC(=O)c2ccc4c(c2)OCO4)CSC3)c(C)c1 28.8%
O=C(NCCN1CCOCC1)c1ccc2c(c1)ncn2C1CCCC1 -1.23%
O=C(c1ccco1)N1CCN(CC(=O)N(C2CCCCC2)C2CCS(=O)(=O)C2)CC1 (stereo not given) 8.56%
N#Cc1nc(Cc2cccc3ccccc23)oc1NCc1ccc2c(c1)OCO2 -0.11%
CCc1ccccc1NC(=O)CSc1nnc([C@@H](NC(=O)OC(C)(C)C)C(C)CC)o1 (stereo not given in full) 27.6%
Cc1cc(C)c2c(c1)cc(C)c1nnc(SCC(=O)Nc3cc(C)on3)n12 8.08%
COC(=O)[C@H](CCSC)NC(=O)Nc1ccc(OC)cc1 -29.3%
O=C(NCC(F)(F)F)Nc1nnc(C(F)(F)F)s1 -9.86%
CCOC(=O)C1C(=O)OC2(CCCC2)C1C(=O)OCC (stereo not given) 0.52%
CCOC(=O)N1CCN(C(=O)c2ccc(CN(c3ccc(C)c(C)c3)S(C)(=O)=O)cc2)CC1 6.83%
CCS(=O)(=O)N1CCN(C(=O)c2cccs2)CC1 0.17%
CCOC(=O)C1CCCN(C(=O)c2cncc(Br)c2)C1 (stereo not given) -1.24%
C=CCn1c(=O)c2ccccc2n2c(SCC(=O)N3CCCc4ccccc43)nnc12 12.1%
O.O.O.O=S(=O)([O-])OC[C@H]1O[C@@H](O[C@]2(COS(=O)(=O)[O-])O[C@H](OS(=O)(=O)[O-])[C@@H](OS(=O)(=O)[O-])[C@@H]2OS(=O)(=O)[O-])[C@H](OS(=O)(=O)[O-])[C@@H](OS(=O)(=O)[O-])[C@@H]1OS(=O)(=O)[O-].[Al] 9.95%
O=C(Oc1cccnc1)c1cc2ccccc2oc1=O 10.3%
COCCOC(=O)C1=C(C)NC(=O)NC1c1ccc(Cl)cc1 (stereo not given) 5.89%
CC(=O)Nc1cc2ccc(OC(C)=O)cc2oc1=O 1.98%
O=c1c2ccccc2nc(CSc2nnnn2-c2ccccc2)n1-c1ccccc1 11.8%
O=C(CCS(=O)(=O)Cc1ccccc1F)NCCCN1CCCCC1 5.21%

Source: PubChem BioAssay AID374 (University of Pittsburgh Molecular Library Screening Center, 2006)
